Screening data (PubChem)
Shown are actives, neighbours in structure and some others; about 4.5% of the full set was active somewhere.
CSC inhib: blocks cancer stem cells; cancer stem cell-like cells viability, luminescence; inhibition, % at 7.5 µM; actives 1.1% (n = 300,000); AID 2717; in the data active = inhibition above about 75%; tested in HMLE shEcad cells
Mdm2 MdmX PPI: human Mdm2/MdmX binding inhibition; SaOS-2 split-luciferase Mdm2/MdmX complementation, luminescence; actives 3% (n = 330,000); inhibition, % at 8 µM; AID 485346; O15151+Q00987;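 active = inhibition of at least 50% at 8 µM in the primary screen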
aSyn UTR inh: 5' untranslated region of α-synuclein, MLPCN primary screen; alpha-synuclein 5'UTR reporter, inhibitor activity; inhibition, % (tested at 7.5 µM); actives 0.82% (n = 300,000); in the data active = inhibition above about 60%;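 note: H4 neuroglioblastoma cells stably carrying SNCA 5'UTR luciferase fusion; 0% = DMSO wells and 100% = positive control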
697 NFkB inh: lowers PMA/ionomycin-induced NF-kB signal in 697 B cells; actives 0.33% (n = 330,000); 697 B-cell NF-kB luciferase reporter, 16 h; inhibition, % at 4 µM; in the data active = inhibition above about 35%
Jurkat NFkB inh: lowers PMA/ionomycin-induced NF-kB signal in Jurkat cells; PMA/ionomycin-induced NF-kB luciferase reporter, luminescence; inhibition, % at 4 µM; actives 0.53% (n = 330,000); AID 435003; in the data active = inhibition above about 50%
Gli-Sufu block: Gli-Sufu pathway antagonism | Sufu-KO-LIGHT fibroblasts, Gli luciferase reporter luminescence | inhibition, % at 5 µM | actives 0.74% (n = 340,000) | AID 588413;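 active = inhibition above about 55%, limit read from the data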;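 note: 0% = DMSO-treated cells and 100% = wells with medium but no cells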
Mdm2 MdmX conf: human Mdm2/MdmX binding inhibition, confirmed; actives 55% (n = 10,000); inhibition, % at 8 µM; luminescent assay; shares compounds with Mdm2 MdmX PPI; in the data active = inhibition above about 40%
Full FLuc ctr: counter-screen for Mdm2/MdmX inhibitors: full-length luciferase. shares compounds with Mdm2 MdmX PPI. SaOS-2 full-length luciferase counterscreen, luminescence. inhibition, % at 8 µM. actives 77% (n = 6,200);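 active = mean inhibition at 8 µM reaching about 37%, which flags the compound as non-specific, limit read from the data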;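 note: p53-null SaOS-2 cells with luciferase driven by a doxycycline-inducible promoter; compound on cells about two nights before reading with doxycycline added after day one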
* hit, by the source's call; i = inactive; u = inconclusive; x = no result shown.

SMILES	CSC inhib	Mdm2 MdmX PPI	aSyn UTR inh	697 NFkB inh	Jurkat NFkB inh	Gli-Sufu block	Mdm2 MdmX conf	Full FLuc ctr
CC(OC(=O)c1ccc(S(=O)(=O)N2CCCCC2)cc1)C(=O)Nc1ccc(C(N)=O)cc1 (centres undefined)	x	54*	x	-2	19	3	-16	x
COc1ccc(-n2c(O)c(C=Nc3ccccc3)c3ccccc3c2=O)cc1OC	-8	80*	-60	13	9	4	11	x
CCN(CC(=O)NCc1cccs1)C(=O)Cc1ccc(Cl)c(Cl)c1	x	7	x	-18	-4	6	x	x
CN1C/C(=C\c2ccc(N3CCOCC3)cc2)C(=O)/C(=C/c2ccc(N3CCOCC3)cc2)C1	15	9	-427	-29	-8	5	x	x
COc1ccc(NC(=O)c2ccccc2F)cc1Cl	0	-41	-156	-84	-98	9	x	x
O=C(O)c1ccc(N2CC3CC(C2)c2cccc(=O)n2C3)c(NC(=S)Nc2ccc(Br)cc2)c1 (centres undefined)	25	23	-21	-6	-3	-6	x	x
Cc1ccc(S(=O)(=O)c2nc(S(=O)(=O)c3ccccc3)sc2N2CCN(C)CC2)cc1	x	61*	34	-1	20	20	47*	24
CN(C)c1ccc(C(=O)/C=C/c2ccccc2)cc1	6	-108	-159	-133	-50	x	x	x
CCOC(=O)c1oc2ccccc2c1NC(=O)CCl	2	18	-35	11	0	4	x	x
COc1ccc(NC(=O)CSc2nc3[nH]ncc3c(=O)[nH]2)c(OC)c1	-7	19	-18	8	9	-6	x	x
Cc1ccccc1NC(=S)N(Cc1ccccc1)Cc1cccs1	-17	-13	25	4	8	-10	x	x
N/C(=N\OC(=O)c1cc(Br)ccc1Cl)c1ccccn1	-7	-103	-39	-159	-118	-85	x	x
COC(=O)c1ccc(NC(=O)C2CCCN(S(=O)(=O)c3cnc[nH]3)C2)cc1 (centres undefined)	5	19	-13	4	-2	9	x	x
COc1ccc(-c2n[nH]c3c2CN(C(=O)c2ccc(OC)c(OC)c2)CC3)cc1	41	58*	24	-53	47	5	58*	55*
COc1ccc(/C=C/C(=O)OCC(=O)Nc2cccc(S(=O)(=O)NC3=NCCCCC3)c2)cc1	-19	17	x	8	5	-14	x	x
CCCn1c(CNS(=O)(=O)c2ccc(C)cc2)nc2ccccc21	-5	8	-14	-14	1	-8	x	x
O=C(NNc1c2ccccc2nc2ccccc12)C12CC3CC(CC(C3)C1)C2	6	68*	20	2	7	3	4	x
O=C(NC(=S)Nc1ccccc1N1CCCCC1)c1ccco1	41	-11	12	-14	11	0	x	x
Cn1nnnc1Sc1ncnc2scc(-c3cccc(C(F)(F)F)c3)c12	x	100*	x	-68	5	-1	99*	53*
O=C(N/N=C/c1ccc([N+](=O)[O-])cc1)c1ccc(COc2ccccc2-c2ccccc2)cc1	35	11	-28	-26	-14	-6	x	x
CC(=O)Nc1ccc(C(=O)NNS(=O)(=O)c2ccc(C)cc2)cc1	2	33	7	5	2	3	x	x
CCOc1cc(C#N)c(NC(=O)c2cccnc2Cl)cc1OCC	1	-1	-16	17	7	8	x	x
CCc1ccc2nc(N(CCCN(C)C)C(=O)c3ccc(S(=O)(=O)N(C)C4CCCCC4)cc3)sc2c1	52	66*	u	-8	-11	19	48*	56*
NC(=O)c1nn(-c2ccccc2)nc1NC(=O)Cn1nnc(-c2ccccc2)n1	1	61*	0	6	4	-5	-6	x
O=[N+]([O-])c1ccc(Sc2nnnn2-c2ccccc2)nc1	x	61*	-20	-86	39	29	47*	79*
SMILES	CSC inhib	Mdm2 MdmX PPI	aSyn UTR inh	697 NFkB inh	Jurkat NFkB inh	Gli-Sufu block	Mdm2 MdmX conf	Full FLuc ctr
O=C(Nc1ccc(N2CCOCC2)nc1)c1cccs1	0	-7	-104	-42	-52	-17	x	x
Cc1ccc(C(C)C)c(OCc2nn(CC(=O)c3ccc(OC(F)F)cc3)c3[n+]2CCCCC3)c1	94*	95*	46	-25	24	42	87*	23
CC1(C)C[C@@H](O)[C@]2(C)CC[C@]3(C)C(=CCC4[C@@]5(C)CC[C@H](O)[C@](C)(CO)C5CC[C@]43C)[C@@H]2C1 (some centres undefined)	x	77*	x	16	7	-8	-44	x
CCOC(=O)C1=C(C)Nc2sc(C(=O)c3ccc(F)cc3)c(N)c2C1c1ccc(C(=O)OC)cc1 (centres undefined)	x	61*	22	0	13	7	22	x
CCc1ccc(CC2S/C(=C(\C#N)C(C)=O)NC2=O)cc1 (centres undefined)	52	61*	20	-184	-6	0	74*	70*
NC(N)=N/N=C/c1ccc(OCc2ccccc2)c(OCc2ccccc2)c1	2	96*	106*	-6	14	-5	67*	65*
O=C(Nc1ccc(Cl)cc1)Nc1nnc(CSCc2ccc(Cl)cc2)s1	59	98*	15	-18	27	19	21	x
O=C(Nc1nc(-c2ccccc2)cs1)c1cccc([N+](=O)[O-])c1	19	-28	-52	-23	-34	-35	x	x
Cc1ccc(S(=O)(=O)N/N=C\c2cn(CC(N)=O)c3ccccc23)cc1C	-7	52*	16	-11	-3	-3	28	x
O=C(NCc1ccccc1)c1onc(CSc2ccccc2)c1C(=O)NCC1CC1	17	55*	14	0	-2	12	50*	81*
NNc1nc2sc3c(c2c(=O)n1Cc1ccccc1)CCC3	17	-6	-6	13	-19	-6	x	x
Cc1ccc(-c2ccc(/C=C3\C(=O)ON=C3c3ccccc3)o2)c([N+](=O)[O-])c1	5	82*	-48	11	-8	-3	1	x
CC(=O)Nc1ccc(C=NNc2nnc(NN=Cc3ccc(NC(C)=O)cc3)c3ccccc23)cc1	x	x	x	x	x	-9	x	x
CC(C)c1ccc(OCC(=O)NNC(=S)NC(=O)c2ccco2)c(Br)c1	-1	50*	-7	2	-4	-5	43*	71*
COc1ccc(N(C(=O)c2cnccn2)C(C(=O)NC2CCCCC2)c2ccc(Cl)cc2)cc1 (centres undefined)	x	-2	5	-2	-1	-4	x	x
Oc1cc(Nc2ccccc2)cc2cccnc12	x	67*	x	0	4	9	31	x
Cc1onc(-c2ccccc2)c1C(=O)N[C@@H]1C(=O)N2C1SC(C)(C)[C@@H]2C(=O)O (some centres undefined)	x	x	x	x	x	-1	x	x
COc1ccc(-c2oc3ccc(-c4ccc5c(c4)OCO5)cc3c2C#CC2(O)CCCCC2)cc1	20	65*	7	-24	7	-3	29	x
O=S(=O)(Nc1ccccc1Cl)c1cc(NC(=S)NCCN2CCOCC2)ccc1Cl	-5	-21	8	6	-10	-16	x	x
COc1ccc(-n2c(C)c([N+](=O)[O-])c3ccc(O)c(CN(C)C)c32)cc1	-6	79*	-10	0	37	8	90*	53*
